HT1080 IDH1KD tx = qHTS for induction of synthetic lethality in tumor cells producing 2HG: qHTS for the HT-1080-IDH1KD cell line. Potency, µM (titrated, usually from 46.1 µM), usual class: cytotoxic. HT-1080 IDH1 knockdown viability, ATP luminescence, 48 h. 2% of 360,000 active
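After a 2 h attachment period, IDH1KD HT-1080 cells took pin-transferred compound for 48 h at 37 °C; ATP-based luminescence after 10 min room-temperature reagent incubation reported viability.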
HT1080-NT tox = qHTS for induction of synthetic lethality in tumor cells producing 2HG: qHTS for the HT-1080-NT fibrosarcoma cell line; HT-1080-NT fibrosarcoma viability, CellTiter-Glo ATP luminescence, 48 h; Potency, µM (highest dose often 46.1 µM), actives largely listed as cytotoxic; 1.6% of 360,000 active; AID 686970, 2013;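 note: NT is the 2HG producing partner of a matched IDH1 knockdown line; nearly all actives have a fitted effect of over 55% in size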
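Viability by CellTiter-Glo luminescence after 48 h compound exposure at 37C of HT-1080-NT cells (750/well, RPMI, 5% FBS). % activity scaled between DMSO wells and medium-only wells, then curve-fitted and categorized by curve class.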
KB-V1 MDR tox = qHTS assay for MDR1-selective chemotherapeutics: Primary screen using the drug-selected MDR subline cells KB-V1; KB-V1 MDR cells viability, CellTiter-Glo, 72 h; Potency, µM (series often up to 46.1 µM), hits mostly cytotoxic; 3.4% of 400,000 active; AID 1347076, 2019; note: nearly all actives have a fitted effect of over 60% in size
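qHTS viability screen in drug-selected KB-V1 MDR cells: 72 h compound treatment at 37 degrees C, ATP luminescence end point.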
KB-3-1 cytotox = qHTS assay for MDR1-selective chemotherapeutics: Primary screen using the parental adenocarcinoma cell KB-3-1. KB-3-1 viability, CellTiter-Glo ATP luminescence, 72 h. 1.4% of 400,000 active. Potency, µM (doses to about 46.1 µM), hits mostly cytotoxic; note: nearly all actives have a fitted effect of over 60% in size
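Here the drug-naive KB-3-1 line serves as comparator for MDR sub-line selectivity; cells received compound titrations, 72 h at 37 °C, then CellTiter-Glo readout.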
Large screens that a line does not name were inactive; ! = not confirmed by another sample. Most compounds without a hit are left out; they make up all but 5.7% or so of the library. Calls come from the whole dose curve; as a rule, active = well fitted curve in the direction sought with a large enough effect; inconclusive = small, poorly fitted or top-dose-only effect, or another doubt; inactive = no such curve, though single readings can be large; an effect the other way counts as inactive or inconclusive.

O=C1c2cccnc2-c2ncccc21	none
CCOc1ccccc1NC(=O)c1ccc2c(c1)CCCN2S(C)(=O)=O	none (no result: HT1080 IDH1KD tx, HT1080-NT tox)
Cc1ccc(CNC(=O)CCCn2c(=O)c3ccccc3n(Cc3ccccc3C)c2=O)cc1	none (no result: HT1080 IDH1KD tx, HT1080-NT tox)
COc1ccccc1N1C(=O)c2cccnc2C1=O	none
COc1ccccc1NS(=O)(=O)c1cc(N/C(=N\S(=O)(=O)c2ccccc2)c2ccc(F)cc2)ccc1Cl	KB-V1 MDR tox inconclusive
Cc1ccc(Nc2nc(N/N=C\c3ccc4c(c3)OCO4)nc(N3CCOCC3)n2)cc1	HT1080 IDH1KD tx 26µM, HT1080-NT tox inconclusive
CCCOc1ccc(C(=O)NNC(=S)NC(=O)CC)cc1	HT1080 IDH1KD tx 10µM, HT1080-NT tox inconclusive, KB-V1 MDR tox inconclusive, KB-3-1 cytotox 13µM
CSc1nc(-c2ccc(Cl)cc2)c(C#N)c(=O)[nH]1	none
COc1cccc(OCc2cc(C(=O)N3CCC(c4ccncc4)CC3)no2)c1	HT1080 IDH1KD tx inconclusive, HT1080-NT tox inconclusive, KB-3-1 cytotox inconclusive
Cn1c(=O)c2c(O)c([N+](=O)[O-])c(=O)n(C)c2n(C)c1=O	none
Clc1ccc(CSc2nncn2-c2ccc3c(c2)OCCO3)cc1	HT1080 IDH1KD tx 5.2µM, HT1080-NT tox 16µM, KB-V1 MDR tox inconclusive, KB-3-1 cytotox 13µM
COC(=O)c1cccc(CN2C(=O)SC(Nc3ccccc3C)C2=O)c1 (stereo unspecified)	none (no result: HT1080 IDH1KD tx, HT1080-NT tox)
FC(F)(F)c1cccc(-c2cc(C3CCNCC3)[nH]n2)c1	HT1080 IDH1KD tx inconclusive, HT1080-NT tox 16µM
O=C1NC(=Nc2ccc(F)cc2)SC1Cc1ccc(F)cc1 (stereo unspecified)	KB-V1 MDR tox inconclusive
Cc1cc(Cl)c(S(=O)(=O)N2CCSCC2)cc1OCC(=O)NC1CCCCC1	HT1080-NT tox inconclusive, KB-V1 MDR tox 3.7µM, KB-3-1 cytotox inconclusive
Cc1ccc(C(C(=O)NC2CCCC2)N(C(=O)CCC(=O)Nc2cc(C)on2)c2ccccc2)cc1 (stereo unspecified)	none
CCc1c(C(=O)NCCc2ccc(OC)c(OC)c2)[nH]c(C)c1C(C)=O	HT1080 IDH1KD tx inconclusive, HT1080-NT tox inconclusive, KB-V1 MDR tox 15µM
O=C(NCc1ccc(Cl)cc1)C(=O)Nc1ccc(Br)cc1	none (no result: HT1080 IDH1KD tx, HT1080-NT tox)
Cc1sc2nc(C3CC3)nc(SCC(=O)N3CCc4ccccc4C3)c2c1C	KB-V1 MDR tox 5.8µM
CCOC(=O)N1CCN(C(=O)c2ccc3nc(SCc4ccc(F)cc4)n(C)c3c2)CC1	KB-V1 MDR tox 9.2µM
COc1ccccc1CNC(=O)C1CCCN(S(=O)(=O)c2ccc3c(c2)oc(=O)n3C)C1 (stereo unspecified)	none (no result: HT1080 IDH1KD tx, HT1080-NT tox)
COc1ccc(C2=NN(C(=O)COC(=O)c3ccc(S(C)(=O)=O)c([N+](=O)[O-])c3)C(c3ccco3)C2)cc1 (stereo unspecified)	HT1080 IDH1KD tx 14.6µM, HT1080-NT tox inconclusive, KB-V1 MDR tox inconclusive, KB-3-1 cytotox inconclusive
Cc1ccc(-n2c(COc3ccccc3)nnc2SCC(=O)O)cc1	none
CCC(=O)NC(c1cccs1)c1cc([N+](=O)[O-])c2cccnc2c1O (stereo unspecified)	HT1080 IDH1KD tx 13µM, HT1080-NT tox inconclusive
CCc1nc2c(OCCOc3ccc(F)cc3)cccn2c1N(C=O)Cc1ccc(OC)cc1	KB-V1 MDR tox 18µM
Cc1ccc(-c2nn(-c3ccccc3)cc2/C=C(\C#N)C(=O)NCc2ccccc2)cc1	none
COc1cccc(NC(=O)C2(C)CCN2C(=O)CC2CC2)c1 (stereo unspecified)	none
COc1ccc(Cl)cc1NC(=O)Nc1ccc(Br)cn1	HT1080 IDH1KD tx 18µM, HT1080-NT tox inconclusive
COc1cccc2nc3cc(C)c(C)cc3nc12	HT1080 IDH1KD tx 8.2µM, HT1080-NT tox 18µM, KB-V1 MDR tox inconclusive
CC1CCCCN1CCNC(=O)c1ccc2c(=O)n(CCc3ccccc3)c(=O)[nH]c2c1 (stereo unspecified)	KB-3-1 cytotox 20.6µM
CCOc1ccc(-c2cn3c(n2)sc2cc(C(=O)NCCCN4CCCCC4)ccc23)cc1	KB-V1 MDR tox 20.6µM, KB-3-1 cytotox inconclusive (no result: HT1080 IDH1KD tx, HT1080-NT tox)
COc1cc2c(C#N)c(N3CCCCC3)nc(N)c2c(N)n1	HT1080 IDH1KD tx inconclusive, HT1080-NT tox inconclusive, KB-V1 MDR tox 8.2µM, KB-3-1 cytotox inconclusive
CCOC(=O)c1c(-c2ccc(OC)cc2)csc1/N=C/N(C)C	KB-V1 MDR tox 23µM, KB-3-1 cytotox inconclusive
COc1ccc(-n2c(-c3ccc(Cl)cc3)c[n+]3c2CCc2ccccc2-3)cc1	HT1080 IDH1KD tx 8.2µM, HT1080-NT tox 23µM, KB-3-1 cytotox inconclusive
O=C(NCCC1CCCCN1S(=O)(=O)c1cccs1)C(=O)Nc1cccc(F)c1 (stereo unspecified)	KB-V1 MDR tox 16µM
COc1cc(NC(=O)C2CCCN(S(=O)(=O)c3ccc4c(c3)oc(=O)n4C)C2)c(C(=O)O)cc1OC (stereo unspecified)	none (no result: HT1080 IDH1KD tx, HT1080-NT tox)
O=c1cc(-c2ccccc2)oc2ccc(O)cc12	KB-V1 MDR tox 5.8µM
CCc1ccc(NC(=O)CSc2ccc3nnc(CCNS(=O)(=O)c4ccc(OC)cc4)n3n2)cc1	none (no result: HT1080 IDH1KD tx, HT1080-NT tox)
COc1ccc(-n2ncc(C(=O)N3CCN(c4ncccn4)CC3)c2C2CCN(C(=O)OC(C)(C)C)CC2)cc1	none (no result: HT1080 IDH1KD tx, HT1080-NT tox)
CCC(=O)N1c2ccccc2CC1C(=O)NCCc1ccccc1Cl (stereo unspecified)	none (no result: HT1080 IDH1KD tx, HT1080-NT tox)
CCCCCCCCN1C(=O)[C@H](CC(=O)NCc2ccc(OC)c(OC)c2)C[C@@]2(C(=O)OC)CC(C)(C)CC=C12	HT1080 IDH1KD tx inconclusive, HT1080-NT tox inconclusive, KB-V1 MDR tox 21µM, KB-3-1 cytotox inconclusive
CCN1CCN(Cc2ccc(NC(=O)c3ccc(C)c(/C=C/c4cnc(Nc5cc(N6CCNCC6)nc(C)n5)cn4)c3)cc2C(F)(F)F)CC1	HT1080 IDH1KD tx 18µM!, HT1080-NT tox inconclusive, KB-V1 MDR tox inconclusive, KB-3-1 cytotox inconclusive
Cc1ccc(-c2cn3c(n2)sc2cc(C(=O)NCCCN4CCCCCC4)ccc23)cc1	none (no result: HT1080 IDH1KD tx, HT1080-NT tox)
Clc1ccccc1/C=N/Nc1cc(N2CCOCC2)ncn1	none
Cc1cc2ccccc2cn1	none (no result: HT1080 IDH1KD tx, HT1080-NT tox)
O=C(CCNS(=O)(=O)c1ccc(OC(F)(F)F)cc1)N1CCN(C/C=C/c2ccccc2)CC1	KB-V1 MDR tox 6.5µM, KB-3-1 cytotox inconclusive
Cc1cc(Nc2ccccc2F)n2nc(-c3ccccc3)nc2n1	none (no result: HT1080 IDH1KD tx, HT1080-NT tox)
CCCCNC(=O)C1CCCN(Cc2nc(-c3ccc(Cl)cc3)oc2C)C1 (stereo unspecified)	none (no result: HT1080 IDH1KD tx, HT1080-NT tox)
C=CCSc1nc2ccccc2n1Cc1nnc(-c2cccs2)o1	KB-V1 MDR tox 6.5µM
Cc1ccc(C(=O)NC(=S)Nc2ccc(NC(=O)c3cccs3)cc2)cc1[N+](=O)[O-]	HT1080 IDH1KD tx 21µM, HT1080-NT tox inconclusive
Cc1ccc(NS(=O)(=O)c2ccc3nc(-c4ccccc4)[nH]c3c2)c(Cl)c1	none (no result: HT1080 IDH1KD tx, HT1080-NT tox)
